SMN2 splice enh: enhancers of SMN2 splice variant expression; AID 1458; HEK293 SMN2-luciferase splicing reporter, luminescence, 30-36 h; 2.8% of 210,000 active; Potency, µM (doses to about 46.1 µM), without a hit: at the highest dose activity change, positive = activation, actives largely listed as activators; further: % of control where 0% means no effect; nearly all actives have a fitted effect of over 55% in size
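HEK293 cells carry an SMN2 minigene-luciferase reporter in which exon 7 inclusion puts luciferase in frame. Cells were seeded at 2000 cells/well, attached for 10-12 hours, then exposed to compounds for 30-36 hours at 37C before ONE-Glo luminescence.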
Rab9 prom act: activates the Rab9 promoter; Potency, µM (series often up to 9.22 µM), for the others: top-dose activation, negative = inhibition, most hits filed as activators; 2.8% of 320,000 active; AID 485297; Huh7 Rab9 promoter-luciferase reporter, luminescence, 24 h; further: % of control where 0% means no effect; nearly all actives have a fitted effect of over 60% in size
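Huh7 cells stably carrying Rab9 promoter–luciferase reporter, plated 1500 cells/well, compound added after 2 h and incubated 24 h at 37 °C; luciferase luminescence then read after 10 min with detection reagent.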
ELG1 genotoxic: inducers of genotoxicity in HEK293T ELG1-luciferase cells | HEK293T ELG1-luciferase reporter, luminescence, 16 h | Potency, µM (top dose mostly 46 µM), without a hit: top-dose activity change, positive = activation, usual class: activators | 1.3% of 330,000 active | AID 504466; further: % of control where 0% means no effect; nearly all actives have a fitted effect of over 60% in size
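Step 1: seed 2,000 HEK293T ELG1-luciferase cells per well. Step 2: add compound or DMSO, incubate 16 hr at 37 °C. Step 3: ONE-Glo, 30 min at room temperature, read luminescence.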
FLuc counter: firefly luciferase modulation, counter-screen for miR-21 project; Potency, µM (highest dose often 57.5 µM), inactives show top-dose activity change, negative = inhibition, hits mostly inhibitors; P08659; purified FLuc, Km substrates, luminescence inhibition; 6.9% of 360,000 active;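 further: plate controls were vehicle for no effect and reference inhibitor for full effect; nearly all actives have a fitted effect of over 55% in size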
Target sequence (P08659 whole entry, looked up): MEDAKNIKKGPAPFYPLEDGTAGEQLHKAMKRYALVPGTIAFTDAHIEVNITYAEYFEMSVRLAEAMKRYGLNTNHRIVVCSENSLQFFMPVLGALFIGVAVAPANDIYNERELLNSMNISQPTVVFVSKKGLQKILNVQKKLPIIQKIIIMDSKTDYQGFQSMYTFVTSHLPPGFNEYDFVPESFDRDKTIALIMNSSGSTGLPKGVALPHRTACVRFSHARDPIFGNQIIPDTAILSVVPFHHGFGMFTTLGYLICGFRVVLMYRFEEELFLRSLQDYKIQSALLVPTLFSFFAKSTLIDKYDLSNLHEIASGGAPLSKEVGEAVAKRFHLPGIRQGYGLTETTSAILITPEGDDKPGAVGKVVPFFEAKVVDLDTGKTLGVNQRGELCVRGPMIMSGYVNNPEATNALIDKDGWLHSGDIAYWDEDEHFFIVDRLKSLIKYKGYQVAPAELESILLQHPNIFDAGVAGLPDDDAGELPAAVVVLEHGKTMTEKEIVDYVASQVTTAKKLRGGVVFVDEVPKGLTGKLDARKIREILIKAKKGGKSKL
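Purified P. pyralis luciferase, 10 nM final, with Km-level 10 uM D-luciferin and 10 uM ATP in 50 mM Tris acetate pH 7.5, 10 mM Mg acetate, 0.01% Tween-20, 0.05% BSA; 6-point qHTS titration about 60 µM downward; luminescence read.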
NPC1 promoter act: activators of NPC1 promoter; 2.4% of 320,000 active; AID 485313; Huh7 NPC1 promoter luciferase reporter, 24 h; Potency, µM (titrated, usually from 9.22 µM), without a hit: at the top dose activation, usual class: activators; further: % of control where 0% means no effect; nearly all actives have a fitted effect of over 60% in size
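Luminescence read-out of NPC1 promoter-driven luciferase in stably transfected Huh7 cells; compounds delivered in DMSO and left 24 h at 37C, 5% CO2, qHTS titration format.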
* hit, by the source's call; ? = inconclusive; nt = not tested or not shown. Rows were chosen to be rich in hits. Some 7.4% of all compounds tested hit in one or more screens of this group. The call rests on the fitted dose curve; in most records, active means well fitted curve in the direction sought with a large enough effect; inconclusive means small, poorly fitted or top-dose-only effect, or another doubt; inactive means no such curve, though single readings can be large; an effect the other way counts as inactive or inconclusive. Potency means the concentration at half of the fitted maximal effect.

SMILES	SMN2 splice enh	Rab9 prom act	ELG1 genotoxic	FLuc counter	NPC1 promoter act
CCCC[C@H]1C[C@@H]1[C@@H]1N(P(=O)(c2ccccc2)c2ccccc2)C[C@@](O)(c2ccccc2)CC12CC2	-38%	nt	nt	nt	nt
Cc1cccc(N2CCN(C(=O)C3CCN(C(=O)c4cc5sccc5n4C)CC3)CC2C)c1 (stereo unspecified)	-47%	nt	nt	0%	nt
O=C1/C(=C/c2ccc(O)cc2)CCc2ccc([N+](=O)[O-])cc21	8%	-1%	0%	-20%	-6%
O=C(N/N=C/c1cccc([N+](=O)[O-])c1)C1COc2ccccc2O1 (stereo unspecified)	nt	1%	1%	-1%	0%
COc1cccc(C(=O)Nc2nnc(-c3ccccc3)s2)c1OC	nt	1.8µM*	?	12µM*	2.5µM*
Cc1ccc(-c2cc(C(=O)N3CCOCC3)c3ccccc3n2)cc1	13%	18%	25%	11µM*	7%
Cc1ccc(/C=C/C(=O)Nc2cccnc2)o1	?	?	0%	24µM*	26%
CCCCSc1nnc2n(-c3ccc(OC)cc3)c(=O)c3c4c(sc3n12)COC(C(C)C)C4 (stereo unspecified)	3%	nt	nt	1%	nt
Cc1ccc(-c2csc3nc(C)n(-n4c(C)ccc4C)c(=O)c23)o1	-10%	1%	-1%	?	-2%
Cc1ccc2cc3cc(C(=O)N4CCCCC4C)oc3nc2c1 (stereo unspecified)	11µM*	1.6µM*	?	3µM*	1.4µM*
CCOc1ccc(NC(=S)N=Nc2c(O)[nH]c3ccccc23)cc1	-41%	-4%	-10%	-16%	-8%
COc1ccc(NC(=O)c2cc3ccccc3[nH]2)cc1	nt	2µM*	?	?	3.2µM*
COc1cc(CNC(=O)c2ccc3c(c2)N(C)C(=O)C2CCCCN32)cc(OC)c1OC (stereo unspecified)	nt	nt	nt	0%	nt
COc1ccccc1NC(=O)CSc1nc2c(oc3ccccc32)c(=O)n1-c1ccccc1F	-6%	nt	nt	0%	nt
COc1cccc(C2CC(=O)Nc3c2c(=O)nc2c(C)cccn32)c1OC (stereo unspecified)	nt	nt	nt	5%	nt
Clc1ccc(-c2ccc(CNCc3ccccn3)o2)cc1	nt	24%	4%	15µM*	?
CCc1nnc(SCc2cccc(Cl)c2)c2cc3sccc3n12	-22%	nt	nt	-11%	nt
COc1ccccc1C(=O)OCC(=O)N1CCC(Cc2ccccc2)CC1	nt	-2%	6%	17µM*	0%
CCOc1ccc(C(=O)Nc2cc(-c3nc4ccccc4[nH]3)ccc2Cl)cc1[N+](=O)[O-]	-32%	-7%	8%	?	-1%
O=C(Nc1c(-c2ccccc2)nc2ccccn12)c1cccs1	-12%	2%	4%	-4%	-1%
CN(Cc1nc(C(c2ccccc2)c2ccccc2)no1)CC1COCCO1 (stereo unspecified)	nt	?	?	15µM*	?
CCOC(=O)CSc1ccc(-c2nc3cc(C)c(C)cc3[nH]2)cn1	9%	?	?	1.1µM*	?
O=C(CSc1ncccn1)N1CCCc2ccccc21	0%	-3%	29%	0%	0%
CC(=O)c1cccc(NC(=O)c2sc(-n3nc(C)c(CCC(C)C)c3C)nc2C)c1	nt	nt	nt	-6%	nt
O=C(Nc1ccccc1)Nc1cccc(NC(=O)Nc2ccccc2)c1F	nt	25%	10%	?	27%
SMILES	SMN2 splice enh	Rab9 prom act	ELG1 genotoxic	FLuc counter	NPC1 promoter act
COc1ccccc1NC(=O)Nc1ccc(CC#N)cc1	nt	?	?	21µM*	?
Nc1ncnc2nc(SCc3ccc(Cl)cc3Cl)[nH]c12	-31%	1%	3%	21µM*	-1%
O=C(Nc1cc([N+](=O)[O-])ccc1O)c1ccc2c(c1)C(=O)N(Cc1ccco1)C2=O	nt	4µM*	3%	?	4µM*
C[C@@H](C(=O)Nc1ccc2c(c1)OCCO2)n1nnc2ccccc2c1=O	nt	3.5µM*	?	8.5µM*	3.5µM*
Cc1nc(/N=C(\N)Nc2ccccc2)nc2ccccc12	24%	25%	3%	12µM*	?
CCc1nnc(NC(=O)CSc2ccc(-c3nc4ccccc4[nH]3)cn2)s1	?	2.5µM*	?	?	?
COc1ccc(/C=C/C(=O)c2ccccc2)cc1COc1ccc(F)cc1	-19%	-5%	-2%	9.5µM*	-2%

Screening data (PubChem)
